Test results: PubChem BioAssay (NCI)
This is part of a sample that, as a whole, favours compounds with a hit. Of some 83,000 tested, about 20% had one in any assay.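 Single-concentration screen, 48 h exposure, 96-well plates. Endpoint: percent growth. Below 10 = active.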 Values without a mark were called inactive. The source made the active and inactive calls.

Tests used:
Assay in all cases: NCI-60 one-dose screen, 48 h (100 = growth as untreated, 0 = no growth, -100 = all killed)
Settings in all cases: 10 µM unless noted
[1] = tested on: HCT-15 colon
[2] = tested on: HT29 colon
[3] = tested on: SNB-75 CNS
[4] = tested on: SNB-19 CNS
[5] = tested on: U251 CNS
[6] = tested on: PC-3 prostate
[7] = tested on: SK-MEL-5 melanoma
[8] = tested on: UACC-62 melanoma
[9] = tested on: LOX IMVI melanoma
[10] = tested on: SK-MEL-28 melanoma
[11] = tested on: SK-MEL-2 melanoma
[12] = tested on: EKVX NSCLC
[13] = tested on: SN12C renal
[14] = tested on: UO-31 renal
[15] = tested on: TK-10 renal
[16] = tested on: ACHN renal
[17] = tested on: CAKI-1 renal
[18] = tested on: A498 renal
[19] = tested on: CCRF-CEM leukemia
[20] = tested on: MOLT-4 leukemia

SMILES	growth [1]	growth [2]	growth [3]	growth [4] [%]	growth [5]	growth [6]	growth [7]	growth [8]	growth [9]	growth [10]	growth [11]	growth [12] [%]	growth [13]	growth [14] [%]	growth [15] [%]	growth [16]	growth [17]	growth [18]	growth [19]	growth [20]
C/C(=C(/c1ccccc1)c1ccc(OCC(O)CNCCN2CCOCC2)cc1)c1ccccc1 (stereo not given)	4.47% (active)	3.2% (active)	65.8%	91.2	32.6%	65.4%	29%	62.8%	18.7%	-86.2% (active)	94.9%	82.8	76.1%	69.2	73.5	81.4%	67.9%	79.9%	56.5%	41%
CN1CCN(c2cnc(C(=O)Nc3cc(F)cc4cccnc34)cn2)CC1	30.8%	42.6%	95.2%	87.4	79.9%	21.4%	89.2%	95.3%	59.6%	67.8%	94.8%	45.5	62.2%	43	69.3	26.5%	57.3%	75.7%	35.6%	23.5%
CC(=O)Nc1ccc(S(=O)(=O)NC2CCCCC2)cc1	95.9%	95.4%	86.3%	96.2	91%	94.6%	98.2%	91.4%	95.8%	98.3%	108%	95.2	91%	85.2	90.2	91.7%	98.5%	64.3%	96.3%	101%
CCCCCCCCCCN=C(N)N=C(N)N	71.1%	41.6%	3.65% (active)	38.7	34.8%	22.1%	4.63% (active)	37.2%	47.3%	63.3%	75.8%	38.8	9.21% (active)	43.1	40.8	40.1%	43.4%	54.9%	35.7%	30.8%
Clc1ccc(N2N=C(c3cccc(Nc4ccncc4)c3)CC2c2ccc(Br)cc2)cc1 (stereo not given)	-74.7% (active)	-2.76% (active)	79.2%	80.8	-41.5% (active)	22%	68.6%	101%	-96% (active)	-85.5% (active)	94.7%	77.9	54.3%	43.2	62.3	2.34% (active)	27.3%	71.6%	3.27% (active)	-0.295% (active)
COc1ccc(C(O)c2cc3c(N)c(C(=O)Nc4cccc(Br)c4C)sc3nc2C)cc1 (stereo not given)	18.6%	-16% (active)	-1.38% (active)	44	20.9%	26.9%	-7.36% (active)	27.2%	32.7%	64.7%	9.35% (active)	37.7	17.9%	33.5	27	29.1%	41.1%	-16.1% (active)	16.4%	23.1%
CC(C)Sc1nc(NN)c(C#N)c(-c2ccccc2)n1	96.5%	111%	92.7%	95.9	100%	85.1%	99.7%	90.6%	96.7%	90.4%	109%	94.1	98.8%	75.9	107	93%	93.6%	92.8%	94.3%	97.4%
O=c1[nH]nc(-c2ccc(Cl)cc2)cc1Cc1cccc([N+](=O)[O-])c1	105%	116%	110%	88.5	92.1%	91.1%	79.3%	74.3%	93.5%	109%	174%	39.8	89.1%	71.7	147	98.3%	80.8%	106%		5.84% (active)
O=C1CCCCCCCCC(O)C(O)CCCC(c2cccs2)O1 (stereo not given)	96.7%	114%	102%	87.1	98.3%	88.2%	91%	81.8%	96.5%	123%	120%	82.2	106%	75.2	115	94.8%	93.9%	102%	47.4%	31%
COc1ccc(Cc2nc3cc(OC)c(OC)cc3c(=O)[nH]2)cc1	29.8%	62.9%	107%	81.7	77.8%	86.4%	90.8%	77.6%	61%	79.3%	105%	105	67.9%	69.6	237	72.2%	95.7%	122%		80.7%
CN1CCN(CCCOc2ccc3ncnc(Nc4ccc(Oc5cccc(C(F)(F)F)c5)c(Cl)c4)c3c2)CC1	-55.7% (active)	-26.9% (active)	-21.1% (active)	41.7	-11% (active)	7.28% (active)	-96.8% (active)	-75.7% (active)	-87.7% (active)	-93.2% (active)	40.3%	36.6	27.1%	20.1	19.3	-37.5% (active)	0.55% (active)	63.1%		3.44% (active)
CN1C(=O)N(C)C2NC(N/N=C/c3ccccc3)=NC21 (stereo not given)	103%	111%	76.3%	102	101%	95.6%	102%	100%	96.5%	102%	108%	98.7	98.5%	92.7	100	102%	88.8%	95.4%		103%
CCNC(=O)c1[nH]cc(-c2ccc(OC)cc2)c1-c1cc(OC)c(OC)c(OC)c1	35.7%	14.7%	-6.81% (active)	55.2	55.5%	28.8%	16%	27%	44.5%	56.7%	67.5%	62.4	60.5%	30.7	83.9	35.8%	29.4%	-14% (active)		92%
